Screening data as filed in PubChem BioAssay.
Peg3 promoter – inhibitors of Peg3 promoter; HeLa PEG-Prom luciferase reporter, luminescence, overnight; inhibition, % at 20 µM; actives 1.7% (n = 360,000);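 active = inhibition of at least 50% at 20 µM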
KKLEB cytotox – reduces viability of KKLEB cystic fibrosis airway cells | KKLEB CF airway cells viability, ATPlite luminescence, overnight; hits give low values; cells stimulated with P. aeruginosa culture filtrate | activity change (cytotoxicity), % at 5 µM | actives 0.36% (n = 360,000);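 active = corrected activity change at or below -50% at 5 µM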
CF NFkB inh – cystic fibrosis NF-kB activation inhibition | actives 0.86% (n = 360,000) | KKLEB NF-kB-GFP reporter, PAF-induced, GFP fluorescence overnight | inhibition, % at 5 µM | AID 588850;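 active = at least 50% inhibition at 5 µM, scaled per plate between neutral and stimulator controls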;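 note: PAF is a Pseudomonas aeruginosa culture filtrate used as stimulus; plate controls were PAF-stimulated DMSO wells for no effect and unstimulated DMSO wells for full effect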
TWEAK-Fn14 inh – blocks TWEAK-Fn14 interaction in a reporter cell assay. TWEAK-stimulated Fn14 reporter cells, luciferase luminescence, 8 h. inhibition, % at 10 µM. actives 2% (n = 360,000); in the data active = inhibition above about 50%
TROY signal inh – blocks TROY-dependent signaling in reporter cells; inhibition, % at 10 µM; Q293 LMP1-TROYcd NF-kB luciferase reporter, 4 h; actives 0.98% (n = 360,000); AID 1347056;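 active = compounds whose plate-normalised and pattern-corrected inhibition of the luciferase reporter signal at the single screening dose is 50% or more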
HIF-2a inh – blocks HIF-2a reporter activity; 786-0 RCC cells HIF-2a reporter, luciferase luminescence, overnight; AID 624352; inhibition, % at 18.8 µM; actives 0.72% (n = 360,000);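 active = inhibition of the luminescence signal of 40% or more relative to plate controls, in a single-dose primary screen at 18.75 µM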
* marks the source's active call; other numbers are inactive results; nt = not tested or not shown. Hits are enriched below; roughly 4% of the tested compounds scored in any of these assays.

SMILES	Peg3 promoter	KKLEB cytotox	CF NFkB inh	TWEAK-Fn14 inh	TROY signal inh	HIF-2a inh
CCOC(=O)c1cn2nc(N3CCCCC3)ccc2n1	-5	-6	-2	89*	71*	-81
O=C(c1[nH]c(C(F)(F)F)nc1-c1ccccc1)N1CCN(c2cccc(C(F)(F)F)n2)CC1	11	-5	28	5	-1	14
CC(OC(=O)c1ccccc1NCCO)C(=O)Nc1ccc(S(=O)(=O)N2CCOCC2)cc1 (stereo not given)	-21	-11	-4	-2	-8	-46
CCOc1ccccc1C(=O)NC(C)c1ccc2c(c1)OCO2 (stereo not given)	16	-14	22	15	14	6
Cc1ccc(C)c(NC(=S)NC(NC(=O)Cc2cccc3ccccc23)C(Cl)(Cl)Cl)c1 (stereo not given)	94*	-70*	71*	33	25	17
O=C(CNc1cccc2ccccc12)N/N=C/c1ccc([N+](=O)[O-])o1	0	7	-19	56*	17	-68
O=C1C(Cl)=C(N2CCCCCC2)C(=O)N1c1ccc(Cl)cc1	1	5	2	-20	-15	-37
CCCCCN(C(=O)COC(=O)Cc1c(C)nc2ccccc2c1C)c1c(N)n(CCCC)c(=O)[nH]c1=O	-2	-7	9	10	-20	0
COc1ccc(-c2coc3c(C(=O)NCCc4ccccc4)cccc23)c(C)c1	10	-5	-10	11	20	-11
COc1cc(/C=N\NC(=O)c2ccc(C)nc2)ccc1OC(=O)c1cccc(F)c1	-29	8	-3	72*	15	-19
Cc1c(C(=O)N2CCN(Cc3ccc4c(c3)OCO4)CC2)sc2ncnc(N3CCN(c4ccccc4)CC3)c12	58*	9	-24	87*	53*	-3
Cn1c(-c2ccccc2)cc2onc(-c3ccccc3)c2c1=O	-43	-43	-12	91*	73*	-5
CC(NC(=S)N1CCN(c2ccccc2)CC1)c1ccccc1 (stereo not given)	11	1	-7	65*	8	-3
Cc1onc(-c2ccccc2Cl)c1C(=O)NNC(=O)c1cccc(F)c1	0	-4	5	76*	6	11
CCN(CC)C1CCN(C(=O)c2cc(COc3ccc(F)cc3Cl)on2)C1 (stereo not given)	-22	-8	10	-2	-23	-71
O=C(Cn1cnnn1)OCC(=O)c1ccc(Cl)s1	17	3	0	-6	71*	13
O=[N+]([O-])c1ccc(O)c(N=Cc2sc3ccccc3c2O)c1	-55	-14	9	76*	76*	-130
Cc1cc(Cl)ccc1OC(C)C(=O)Nc1ccc(C(=O)Nc2ccccc2C(=O)O)cc1 (stereo not given)	14	-9	26	37	57*	25
O=C1/C(=C\c2ccccc2)CN(C(=O)CCN2CCCCC2)C/C1=C/c1ccccc1	97*	-54*	91*	106*	69*	90*
CCOC(=O)c1ccc(NC(=O)CN2C(=O)CCC2=O)cc1	-12	-2	-9	-13	-45	8
COc1ccc2c(C)nc(Nc3nc(C)c(C)c(=O)[nH]3)nc2c1	46	5	14	53*	12	-82
Cc1ccc(C2=C(O)C(=O)C(c3ccc(C)cc3)=C(O)C2=O)cc1	-41	-8	56*	21	3	-4
C=CCN1C(=O)N(c2ccc(F)cc2)C(=O)C1CC(=O)Nc1ccc(Cl)cc1 (stereo not given)	16	-3	-3	80*	3	16
CCCCN1CC[C@H]2C=CC[C@@H](C(=O)Nc3ccc(Cl)cc3Cl)[C@H]2C1=O	27	-6	-27	0	8	22
CCCC(Oc1ccc(Br)cc1)c1nc2c3cc(OC)c(OC)cc3nc(=S)n2[nH]1 (stereo not given)	32	-21	19	43	62*	18
SMILES	Peg3 promoter	KKLEB cytotox	CF NFkB inh	TWEAK-Fn14 inh	TROY signal inh	HIF-2a inh
c1ccc(C2=Nn3c(nnc3-c3ccco3)SC2)cc1	2	0	-33	-9	13	10
O=C(CN1C(=O)c2ccccc2C1=O)Nc1ccc(-c2nc3ccccc3o2)cc1	-17	11	12	72*	nt	-14
O=[N+]([O-])c1cccc(S(=O)(=O)Nc2nc3ccccc3nc2Nc2cccc(S(=O)(=O)N3CCCCC3)c2)c1	50	-55*	61*	86*	71*	56*
COc1ccc(-c2nn(-c3ccccc3)cc2/C=N/NS(=O)(=O)c2ccccc2)cc1	-160	7	4	-7	-50	-110
CCN1/C(=C/c2ccc3cc(C)ccc3[n+]2CC)Sc2ccccc21	104*	-3	-312	72*	65*	75*
O=C(CSc1cc(Cl)ccc1Cl)NC1CC1	-15	-24	-6	3	-3	2
O=c1c2ccccc2sc2c(CO)ccc(NCCN3CCCCC3)c12	88*	-2	-74	-37	-13	55*
CC1CCN(CCCNC(=O)c2ccc3c(=O)n(Cc4ccc(Cl)cc4)c(=S)[nH]c3c2)CC1	114*	-13	15	-29	-32	14
COc1ccc(-c2nn(-c3ccccc3)cc2/C=N/NC(=O)c2cccc(S(=O)(=O)Nc3ccccc3Cl)c2)cc1	-182	-16	-12	56*	16	-86
COc1ccc(CCn2c(-c3ccco3)nc3ccccc3c2=O)cc1OC	23	-1	1	7	18	-11
Cc1onc(-c2ccccc2Cl)c1C(=O)Nc1ccccc1	11	-3	5	23	5	6
CC(C)(C)S(=O)N1Cc2cc(C(=O)O)nc(-c3cccc(-c4cc5ccccc5o4)c3)c2[C@H]1CCO (stereo not given in full)	-21	-8	-11	-15	-16	-11
CCCCNC(=O)COC(=O)c1c2c(nc3ccccc13)CCC2	10	-15	-5	24	10	14
Cn1nc(C(=O)NCc2cccc(Cl)c2)c2c1-c1ccccc1S(=O)(=O)C2	22	-15	-5	-11	4	20
CNC(=O)c1sc(N2N=C3/C(=C\c4ccccc4)CCCC3C2c2ccccc2)nc1C (stereo not given)	36	2	-23	84*	48	28
NC(=O)c1ccsc1NC(=O)COC(=O)Cc1cccc2ccccc12	-4	-10	10	55*	61*	2
COc1cc(/C=N\Nc2nc3ccccc3[nH]2)cc(OC)c1OC	-33	0	1	62*	51*	-53
CCn1cnc2cc(NCc3nc4ccccc4n3Cc3ccccc3)ccc21	-199	-8	6	81*	80*	-70
Cc1ccc(NC(=O)c2nc[nH]c2C(=O)NCCCCCNC(=O)OC(C)(C)C)cc1	29	-7	24	5	4	1
Cc1cccc(CCNS(=O)(=O)c2cc3c(cc2C)NC(=O)CO3)c1	19	-4	14	6	-1	7
COc1cc(OC)c2c(-c3cccc(-c4ccc(OC)c(F)c4)c3)cc(=O)oc2c1	-38	-12	46	-26	4	-32
